RE007 growth inh – less growth of the S. pombe RE007 Vpr strain. S. pombe RE007 Vpr strain, BacTiter-Glo ATP luminescence, 24 h. Potency, µM (titrated, usually from 92.2 µM), for the others: at the highest dose activity change, negative = less growth, most hits filed as inhibitors. hit rate 0.21% among 360,000. AID 651644; active = well fitted falling curve with a large enough effect; inconclusive = small, poorly fitted or top-dose-only effect; inactive = no such curve, though single readings can be large or run the other way; also: potency is read from the fitted curve at half-maximal effect; nearly all actives have a fitted effect of over 50% in size
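Fission yeast RE007 carrying one integrated HIV-1 vpr copy, seeded at OD 0.01 in PMG+AL medium with 23 nL pinned compound. Grown 24 h at 30 degrees; viability read by BacTiter-Glo luminescence after 5 min.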
FMDV inh – antivirals against foot and mouth disease virus; FMDV antiviral cell-based qHTS; Potency, µM (highest dose often 57.9 µM), inactives show top-dose activity change, negative = inhibition, hits mostly inhibitors; hit rate 1.2% among 410,000; calls by dose curve; tested in HEK293T cells; also: read-out not given here; potency is read from the fitted curve at half-maximal effect; nearly all actives have a fitted effect of over 45% in size
Sm TGR block – inhibitors of Schistosoma mansoni thioredoxin glutathione reductase; Q962Y6; Potency, µM (top dose mostly 114 µM), for the others: at the highest dose activity change, negative = inhibition, actives largely listed as inhibitors; purified TGR, DTNB reduction, TNB absorbance 405 nm; hit rate 3% among 360,000; also: potency is read from the fitted curve at half-maximal effect; nearly all actives have a fitted effect of over 60% in size
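TGR 20 nM + NADPH 100 uM (dispensed conc.), cpd preinc 15 min RT; start with NADPH (500 uM addition) then DTNB (15 mM addition). Kinetic TNB absorbance, 405 nm filter. Four-parameter Hill fit across titration.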
HCMV inh – inhibitors of human cytomegalovirus; HFF cells, HCMV-luciferase reporter, 72 h; stronger effect = lower value; AID 1259415; activity change, negative = inhibition, % at 57.5 µM; hit rate 4.5% among 410,000; in the data active = activity change below about -60%; inconclusive = no clear call, values can overlap the other calls; inactive = above about -39%
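Two-dose cell screen: HFF monolayers treated with compounds and infected with luciferase-expressing HCMV at 1 PFU/cell, 72 h at 37C, then lysed for luciferase measurement.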
Tb PYK inh – T. brucei pyruvate kinase inhibition. Q57TT1. TbPYK enzyme, Kinase-Glo Plus ATP luminescence, 45 min. Potency, µM (titrated, usually from 76.8 µM), for inactives: top-dose activity, negative = inhibition, most hits filed as inhibitors. hit rate 0.12% among 410,000. AID 624173; also: potency is read from the fitted curve at half-maximal effect; nearly all actives have a fitted effect of over 50% in size
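Luminescence from Kinase-Glo Plus, added after a 45-minute room-temperature reaction, served as the end-point read-out. The enzyme and substrate were preincubated with compound before ADP (130 uM final) initiated turnover. Concentration-effect curves came from normalized qHTS data.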
FBPA Giardia inh – Giardia lamblia aldolase inhibition; A8B2U2; purified Giardia FBPA; Potency, µM (series often up to 59.6 µM), without a hit: at the highest dose activity, negative = inhibition, usual class: inhibitors; hit rate 0.71% among 290,000; AID 2451; also: potency is read from the fitted curve at half-maximal effect; nearly all actives have a fitted effect of over 55% in size
Target sequence (A8B2U2 whole entry, looked up): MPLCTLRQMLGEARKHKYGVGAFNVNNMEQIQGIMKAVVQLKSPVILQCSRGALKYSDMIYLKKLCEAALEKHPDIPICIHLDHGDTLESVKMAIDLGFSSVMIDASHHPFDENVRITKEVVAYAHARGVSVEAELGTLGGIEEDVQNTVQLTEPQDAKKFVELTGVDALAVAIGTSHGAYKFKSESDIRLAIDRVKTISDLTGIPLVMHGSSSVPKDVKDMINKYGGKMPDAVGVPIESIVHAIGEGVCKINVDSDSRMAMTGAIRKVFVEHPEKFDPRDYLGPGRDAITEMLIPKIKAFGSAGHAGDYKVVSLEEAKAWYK
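40 nM FBPA preincubated 10 min at RT with compound (up to 57.5 uM final), then substrate plus GAPDH/TPI/NAD/arsenate coupling and diaphorase/resazurin added. Fluorescence read after 20 min at RT, 525/598 nm.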
* = called active by the depositor; [ ] = remark or other dose. This is a sample that favours compounds with a hit; in the whole collection about 7.7% have one here. Unless noted, calls follow the shape of the dose curve; as a rule, active = well fitted curve in the direction sought with a large enough effect; inconclusive = small, poorly fitted or top-dose-only effect, or another doubt; inactive = no such curve, though single readings can be large; an effect the other way counts as inactive or inconclusive. % is scaled to controls: 0 for no effect and ±100 for the full control effect.

Results for Cc1cc2c(ccc3[nH]onc32)n1 ?
RE007 growth inh: -2%; FMDV inh: -15%; Sm TGR block: 32µM*; HCMV inh: -33; Tb PYK inh: 4%; FBPA Giardia inh: inconclusive

How did COc1cccc(CNC(=O)c2cccc(-n3c(C)nc4cccnc43)c2C)c1 do in these assays?
FMDV inh: -23%; Sm TGR block: 1%; HCMV inh: inconclusive; Tb PYK inh: -2%[15.4 µM]

What do the screens show for `NNc1nncc2ccccc12`?
FMDV inh: -39%; Tb PYK inh: -8%[33.2 µM]; FBPA Giardia inh: 5µM*

Results for Cc1ccc(N2CC(O)Cn3c2nc2c3c(=O)n(C)c(=O)n2C)cc1 (configuration not stated) ?
RE007 growth inh: 10%; FMDV inh: -15%; Sm TGR block: 80%; HCMV inh: -25; Tb PYK inh: 1%; FBPA Giardia inh: -3%

Results for Cc1ccc[n+](C(C)C(=O)c2ccc(-c3ccccc3)cc2)c1 (configuration not stated) ?
RE007 growth inh: -28%; FMDV inh: -28%; Sm TGR block: 0%; HCMV inh: -98*; Tb PYK inh: 7%; FBPA Giardia inh: -3%

How did CC(=O)Nc1ccc(S(=O)(=O)N(C)c2ccc(OCC(=O)NCCc3ccccc3F)cc2)cc1 do in these assays?
RE007 growth inh: 6%; FMDV inh: inconclusive; HCMV inh: -62*; Tb PYK inh: -6%

Results for O=C(c1sc2ccccc2c1Cl)N(Cc1ccco1)C1CCS(=O)(=O)C1 (configuration not stated) ?
RE007 growth inh: -2%; FMDV inh: -28%; Sm TGR block: 32µM*; HCMV inh: -7; Tb PYK inh: -5%; FBPA Giardia inh: 3%

Results for CS(=O)(=O)c1nc2c(cc1C#N)CCCC2 ?
RE007 growth inh: 41%; FMDV inh: -15%; HCMV inh: -25; Tb PYK inh: -9%; FBPA Giardia inh: 7%

How did O=C(O)CCc1ccc(-c2ccc(Br)cc2)n1-c1ccc(O)cc1 do in these assays?
RE007 growth inh: -19%; FMDV inh: 8%; Sm TGR block: 28µM*; HCMV inh: -3; Tb PYK inh: 1%; FBPA Giardia inh: 11%

How did O=C(Nc1cccnc1Cl)c1cc([N+](=O)[O-])ccc1Cl do in these assays?
RE007 growth inh: 14%; FMDV inh: -14%; Sm TGR block: -13%; HCMV inh: -75*; Tb PYK inh: 6%; FBPA Giardia inh: -3%

Results for CCOc1ccc(NC(=O)Cn2nc(Cc3ccncc3)c3ccccc3c2=O)cc1 ?
FMDV inh: -13%; Sm TGR block: -12%; HCMV inh: -18; Tb PYK inh: 5%

Results for CCOC(=O)/C=C/C(=O)Nc1ccc(S(=O)(=O)N(C)c2ccccc2)cc1 ?
RE007 growth inh: 3%; FMDV inh: inconclusive; Sm TGR block: 40µM*; HCMV inh: -24; Tb PYK inh: 4%; FBPA Giardia inh: -7%

How did COC(=O)CCCC1=CC2=C(c3ccccc3)C(=O)C(C)(OC(=O)C3CCCC3)C(=O)C2=CN1Cc1ccc(OC)cc1 (configuration not stated) do in these assays?
RE007 growth inh: -5%; FMDV inh: 2%; Sm TGR block: 22µM*; HCMV inh: 6; Tb PYK inh: -4%; FBPA Giardia inh: inconclusive

How did Cc1cccn2c(=O)c3cc(C(=O)NC4CCCC4)c(=N)n(Cc4ccc(F)cc4)c3nc12 do in these assays?
RE007 growth inh: -6%; FMDV inh: -12%; Sm TGR block: -17%; HCMV inh: -16; Tb PYK inh: 0%; FBPA Giardia inh: 0%

What do the screens show for `COC(=O)C1CN(C#N)N(c2ccc(Cl)cc2)C12c1ccccc1-c1ccccc12` (configuration not stated)?
RE007 growth inh: 18%; FMDV inh: 3.5µM*; Sm TGR block: 5.6µM*; Tb PYK inh: -16%; FBPA Giardia inh: -8%

Results for Cc1cc(C)c(C(=O)O)c(Cl)n1 ?
RE007 growth inh: 5%; FMDV inh: -11%; Sm TGR block: 40µM*; HCMV inh: -21; Tb PYK inh: 1%; FBPA Giardia inh: inconclusive

Results for COc1ccc(C(=O)/C=C/c2cn(CC(O)CN3CCCCCC3)c3ccccc23)cc1OC (configuration not stated) ?
FMDV inh: -20%; Sm TGR block: -28%; HCMV inh: -91*; Tb PYK inh: -2%

How did COc1ccc(OC)c(NC(=O)c2nnn(CC(=O)Nc3ccc(C(C)C)cc3)c2N)c1 do in these assays?
FMDV inh: -13%; Sm TGR block: 4%; HCMV inh: -63*; Tb PYK inh: 1%

What do the screens show for `Cc1ccc(OCC(=O)c2cc(C)n(Cc3cccs3)c2C)c([N+](=O)[O-])n1`?
RE007 growth inh: 3%; FMDV inh: 18µM*; HCMV inh: -94*; Tb PYK inh: 2%; FBPA Giardia inh: 1%

How did O=C(CN1C(=O)COc2ccc(S(=O)(=O)N3CCCCCC3)cc21)Nc1cccc(Cl)c1 do in these assays?
FMDV inh: -1%; Sm TGR block: 0%; HCMV inh: -72*; Tb PYK inh: -3%

How did CCc1nnc(SCc2nc(-c3cccc(Cl)c3)oc2C)c2cc3sc(C)cc3n12 do in these assays?
FMDV inh: 4%; Sm TGR block: 5%; HCMV inh: -32; Tb PYK inh: -9%

Results for CCOC(=O)c1c(Nc2ccc(F)cc2)nnc(-c2ccccc2)c1-c1ccccc1 ?
FMDV inh: inconclusive; Sm TGR block: 4%; HCMV inh: -12; Tb PYK inh: -4%

How did CN(c1cccc(Cl)c1)S(=O)(=O)c1cccc(C(=O)Nc2nc3ccccc3[nH]2)c1 do in these assays?
RE007 growth inh: 5%; FMDV inh: 13µM*; Sm TGR block: 6%; HCMV inh: -99*; Tb PYK inh: -5%; FBPA Giardia inh: 13%

How did COc1ccc(/C=N/NC(=O)c2nnn(-c3nonc3N)c2-c2cccs2)cc1OC do in these assays?
RE007 growth inh: 1%; FMDV inh: inconclusive; Sm TGR block: 4%; HCMV inh: 0; Tb PYK inh: 0%

Results for Cc1cccc(NC(=S)NCC(c2cccnc2)N(C)C)c1 (configuration not stated) ?
RE007 growth inh: -2%; FMDV inh: -20%; Sm TGR block: -1%; HCMV inh: -71*; Tb PYK inh: 1%; FBPA Giardia inh: 1%

Results for CCn1c(=NC(=O)CS(=O)(=O)c2ccc(C)cc2)sc2cccc(OC)c21 ?
RE007 growth inh: 1%; FMDV inh: inconclusive; Sm TGR block: 0%; HCMV inh: -62*; Tb PYK inh: -1%
